# Results taken from PubChem BioAssay.
# Assay: binders of probe aFST on microarray, primary screen, stem cell growth factor project, biochemical, small-molecule microarray, fluorescence 635/667 (AID 1086);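 also: score merges 667 nm fluorescence with signal-to-noise of each printed compound spot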
# Conditions: higher = more signal
row,SMILES,composite z-score
1,CC(C)C[C@@H]1NC(=O)[C@@]23C(=O)N[C@@H](Cc4ccccc4)C2[C@H](C)[C@@]2(C)O[C@H]2C3/C=C/C/C=C\CNC(=O)[C@@H](CC(C)C)NC1=O (stereo partly specified),0.355
2,C=CCC(OC(C)=O)[C@@H]1[C@@H](N(Cc2ccc(-c3cccc(C(F)(F)F)c3)o2)C(=O)c2cccc3ccccc23)c2cc(OCCCO)ccc2N1C(=O)c1ccc2ccccc2c1 (stereo partly specified),-0.0637
3,O=C1OCCC/C=C\[C@H]2OC34C=CCN(Cc5ccccc5)C(=O)[C@H]3N(CCCCCO)C(=O)[C@@H]4C12 (stereo partly specified),-0.693
4,CCCC=C(CCC)[C@@H](NC(=O)c1ccccc1)c1ccc(C(=O)OC)cc1,1.01
5,COC(=O)[C@@]1(Cc2ccc(F)cc2)[C@H]2c3cc(C(=O)N4CCCC4)n(CCO)c3C[C@H]2CN1C(=O)c1ccccc1,0.537
6,COCCCNC(=O)[C@@]1(Sc2ccc(C)cc2)CC(=O)N(C2CCCCC2)[C@@H]1c1ccc(CO)cc1I,0.505
7,COc1ccc([Si](C)(C)[C@H]2[C@H](CCO)O[C@@]3(C(=O)N(Cc4ccc(N5CCOC5=O)cc4)c4ccccc43)[C@@H]2C)cc1,-0.083
8,C=CCNC(=O)[C@@H]1[C@H]2C(=O)O[C@H](c3ccccc3)[C@H](c3ccccc3)N2[C@H](c2ccccc2OCCO)[C@@]12C(=O)N(C(=O)OCCOC)c1ccc(C#CCCO)cc12,-0.66
9,COCCOC(=O)N1C(=O)[C@@]2(c3ccccc31)[C@H](C(=O)N1CCCCCCC1)[C@H]1C(=O)O[C@H](c3ccccc3)[C@H](c3ccccc3)N1[C@@H]2c1ccc(O)cc1,3.43
10,CCCCC(=C=CC[C@@H](O)c1cccc(OCCO)c1)CCO,0.0204
11,O=C(NCC(F)(F)F)[C@@H]1c2ccccc2C(=O)N(CC23CC4CC(CC(C4)C2)C3)[C@H]1c1ccc(CO)cc1,0.195
12,C=CCC(OC(C)=O)[C@@H]1[C@@H](N(Cc2cccc3ccccc23)C(=O)c2ccc(C)cc2)c2cc(OCCCO)ccc2N1C(=O)c1ccc2ccccc2n1 (stereo partly specified),0.223
13,CC#CCO[Si](C#CCCCCCC)(C(C)C)C(C)C,-1.3
14,CC(C)(C)OC(=O)CC[C@]1(C(N)=O)N=C(c2ccc(OCCCO)cc2)O[C@H]1c1ccccc1CN=[N+]=[N-],0.441
15,COc1ccc(CCNC(=O)[C@@]2(C)c3ccccc3C(=O)N(Cc3cc(C(F)(F)F)cc(C(F)(F)F)c3)[C@H]2c2ccc(CO)cc2)cc1,0.169
16,CN(C)CCCC[C@@H]1NC(=O)[C@@H]2C[C@H](C(=O)NCCCCCCNC(=O)CS)[C@H](c3cccc(OCCO)c3)N2C1=O,0.123
17,COCCCNC(=O)[C@@H]1c2ccccc2C(=O)N(C2CCCCC2)[C@H]1c1ccc(CO)cc1,-0.341
18,COC(=O)C1=CC(CCCO)=CC(C2CC2)N(Cc2cccc(OC(F)(F)F)c2)C=C1C(=O)OC (stereo unspecified),0.497

row,SMILES,composite z-score
1,C=C(C(=O)CC[C@@H](OC(C)=O)c1cccc(OCCO)c1)C(C)C,-0.337
2,COc1ccc([Si](C)(C)[C@@H]2[C@@H](CC(=O)N(CCO)Cc3ccccc3)O[C@]3(C(=O)N(Cc4ccc(N5CCC5=O)cc4)c4ccccc43)[C@H]2C)cc1,2.26
3,CC(C)CNC(=O)[C@@H]1c2ccccc2C(=O)N(CC23CC4CC(CC(C4)C2)C3)[C@H]1c1ccc(CO)cc1,0.507
4,COc1cc2c(cc1O)C(c1ccc(CN3CCCC3)cc1)N(Cc1ccc([N+](=O)[O-])o1)CC2 (stereo unspecified),-0.21
5,COC(=O)[C@]1(CO)N=C(c2ccc(OCCCO)cc2)O[C@@H]1c1ccccc1CN=[N+]=[N-],-0.144
6,COCCOC(=O)N1C(=O)[C@@]2(c3ccccc31)[C@H](c1ccc(OCCO)cc1)N1[C@H](c3ccccc3)[C@H](c3ccccc3)OC(=O)[C@H]1[C@@H]2C(=O)N1CCN(c2ncccn2)CC1,0.742
7,COCCOC(=O)N1C(=O)[C@@]2(c3cc(C#Cc4ccc(OC)cc4)ccc31)[C@H](c1ccc(OCCO)cc1)N1[C@H](c3ccccc3)[C@H](c3ccccc3)OC(=O)[C@H]1[C@@H]2C(=O)N1CCCCCCC1,2.75
8,Cc1ccccc1C(O)C1C=CC2C(=O)N(c3ccccc3)C(=O)C2N1Nc1ccccc1F (stereo unspecified),1.19
9,CO[C@H]1O[C@H](CO)[C@@H](OC(=O)Nc2ccc(C(F)(F)F)cc2)[C@H](OC(=O)Nc2ccccc2-c2ccccc2)[C@@H]1OC(=O)Nc1ccccc1-c1ccccc1,1.32
10,C=C(COC)C(=O)CC[C@@H](OC(C)=O)c1ccc(OCCO)cc1,-0.25
11,CCC(CC)C(O)C1C=CC2C(=O)N(C)C(=O)C2N1N1CCCCC1 (stereo unspecified),1.29
12,CCCC[C@@H]1C[C@H]1[C@@H](NC(=O)c1ccc(C(F)(F)F)cc1)c1ccc(C(=O)OC)cc1,0.568
13,C=CCN1C(=O)[C@]2(O[C@H](CCn3cc([C@H](O)c4ccccc4)nn3)[C@@H]([Si](C)(C)c3ccc(OC)cc3)[C@@H]2C)c2cc(N3C(=O)c4cccc5cccc3c45)ccc21,-0.516
14,COc1ccc([Si](C)(C)[C@H]2[C@H](CCO)O[C@@]3(C(=O)N(Cc4ccccc4)c4ccc(N(C=O)c5ccccc5)cc43)[C@@H]2C)cc1,0.643
15,COCCOC(=O)N1C(=O)[C@@]2(c3cc(C#Cc4ccc(OC)cc4)ccc31)[C@H](C(=O)Nc1nc3ccccc3s1)[C@H]1C(=O)O[C@H](c3ccccc3)[C@H](c3ccccc3)N1[C@@H]2c1ccccc1OCCO,-0.179
16,CN(C)C(=O)[C@]1(Cc2ccccc2)N=C(c2ccc(OCCCO)cc2)O[C@@H]1c1ccccc1,0.952
17,CCCCC(=C=CC[C@H](O)c1ccc(OCCO)cc1)C[C@H](O)c1ccccn1,0.763
18,Cc1ccc(S(=O)(=O)N2[C@@H](c3ccccc3)C(C(=O)O)=CC[C@H]2c2ccc(C#N)cc2)cc1,0.538
